Results from PubChem BioAssay (NCI).
This is part of a sample that, as a whole, favours compounds with a hit. Of some 83,000 tested, about 20% had one in any assay.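 A percent growth of 40 corresponds to 60% growth inhibition; 0 means no net growth; -100 means all cells died. Active threshold: below 10.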 A number with no mark means an inactive call. The source made the active and inactive calls.

system: SK-MEL-5 melanoma; test: NCI-60 one-dose screen, 48 h (100 = growth as untreated, 0 = no growth, -100 = all killed); conditions: 10 µM unless noted
Experimental: Growth inhibition of the SK-MEL-5 human tumor cell line is measured as a screen for anti-cancer activity. Cells are grown in 96 well plates and exposed to the test compound for 48 hours. Compounds are tested at a single concentration, which is 10^-5 M for most compounds. The reported endpoint is percent growth (GI% or GIPRCNT), where numbers from 0 - 100% represent growth inhibition, and numbers from -100% - 0 represent cell death. For example, a value of 40 represents 60% growth inhibition. A value of 0 means no net growth occurred over the course of the experiment. A value of -40 indicates 40% of cells at the beginning of the experiment died by the end of the experiment. A value of -100 means all cells are dead at the end of the experiment.
NCI-60 Human Tumor Cell Lines Screen was performed using the standard one-dose NCI protocol, which is described in more detail at https://dtp.cancer.gov/discovery_development/nci-60/default.htm.
Compounds with GIPRCNT values below 10 were considered active. Activity score was based on GIPRCNT using the following formula: […]
Score is 0 for GIPRCNT values of 100 or above, 50 for GIPRCNT values of 0, and 100 for GIPRCNT values of -100.

First: CN1CCN(C(=O)[C@]2(C)CC[C@]3(C)CC[C@]4(C)C(=CC(=O)[C@@H]5[C@@]6(C)CCC(=O)NC(C)(C)[C@@H]6CC[C@]54C)[C@@H]3C2)CC1
Second: C=C(C)[C@@H]1CC[C@]2(C(=O)N3CCN(C)CC3)CC[C@]3(C)[C@H](CC[C@@H]4[C@@]5(C)CCC(=O)C(C)(C)[C@@H]5CC[C@]43C)[C@@H]12
The growth of the first is lower: 88.8% for the first, 92.1% for the second.

Compared with COc1ccc(-c2nc(N/N=C/c3ccco3)nc(N3CCOCC3)c2C#N)cc1, COc1ccc(-c2nc(SCCC(C)C)nc(N/N=C(/C)c3ccc(C)cc3)c2C#N)cc1 is higher in growth: 80.4% for the first, 94.3% for the second.

Going from O=C(N/N=C/c1cccnc1)c1ccccc1Nc1cccc(C(F)(F)F)c1 to O=C(Cc1ccc(/C=C/C(=O)c2ncc[nH]2)cc1)Nc1ccc(C(F)(F)F)cc1, the growth falls from 74.3% to 47.7%.

First: CC(C)Cc1ccc(C(C)C(=O)NCc2c[nH]c3ccc(Cl)cc23)cc1 (stereo not given)
Second: Cc1ccccc1-c1cc(Cc2ccc(F)cc2)c(=O)[nH]n1
The growth of the first is lower: 85.4% for the first, 98.3% for the second.

Going from CCC1(CC)NC(=O)c2c(c3ccc(Cl)c(Cl)c3n2C)C1C#N (stereo not given) to Cc1cc(C)n(Nc2nc3ccccc3[nH]c2=O)c(=O)c1C#N, the growth rises from 89.9% to 95.3%.

CN(C)Cc1c(-c2ccccc2)[nH]c2ccccc12 and CCOC(=O)c1c(O)cc(-c2ccccc2)cc1-c1sc(N(C)Cc2ccccc2)nc1Cl are the same in growth: 101% for the first, 101% for the second.

Going from O=C(O)CCCCCCCCCCCCCCC(=O)O to CCN(CC)CCCCCCNc1cc(OC)cc2cccnc12, the growth falls from 103% to 68.5%.

Going from FCc1nc2nc(Cl)c(Cl)nc2[nH]1 to CC(C)CCSc1nc(NNC(N)=O)c(C#N)c(-c2ccccc2)n1, the growth rises from 99.4% to 104%.

First: CC(O)/C=C/C=C/C(O)CC/C=C/C(=O)NCC(C)(C)O (stereo not given)
Second: O=C(O)C(/C=C/c1ccco1)=N\Nc1nc(-c2ccc(Cl)cc2)cs1
The growth of the first is higher: 99.1% for the first, 62.1% for the second.

Compared with O=C(N/N=C/c1ccc(O)c(O)c1)c1sc2ccccc2c1Cl, COc1ccc(NC(=O)c2sc3nc(C)c(C(=O)c4ccc(OC)cc4)cc3c2N)cc1 is lower in growth: 81.8% for the first, 35.1% for the second.

First: CC(=O)N1N=C(c2cccc(Nc3ccncc3)c2)CC1c1ccc2c(c1)OCO2 (stereo not given)
Second: COc1cccc(-c2nc3occn3c2-c2ccnc(NCCCNS(=O)(=O)c3cccc(F)c3)n2)c1
The growth of the first is higher: 81.6% for the first, 48.2% for the second.

First: O=S(=O)(O)c1cc(O)c2c(N=Nc3ccc(Nc4ccccc4)c4c(S(=O)(=O)O)cccc34)cc(S(=O)(=O)O)cc2c1
Second: CCCCCOc1ccc(/C=N/Nc2cc(C)nc3ccc(Br)cc23)cc1
The growth of the first is higher: 109% for the first, 89.1% for the second.

Compared with O=C(O)c1ccc[n+](CC(=O)N2CCN(c3cc4c(cc3F)c(=O)c(C(=O)O)cn4C3CC3)CC2)c1, C=C(C)[C@@H]1CC[C@]2(C(=O)O)CC[C@]3(C)[C@H](CC[C@@H]4[C@@]5(C)C[C@@H](CC#Cc6ccc(Br)cc6)C(=O)C(C)(C)[C@@H]5CC[C@]43C)[C@@H]12 is lower in growth: 91.7% for the first, 68.6% for the second.

Compared with OC(c1ccccc1)c1ccccn1 (stereo not given), COc1ccc(CC(C)=C(c2ccc(OCCN(C)C)cc2)c2ccc(OCCN(C)C)cc2)cc1 is lower in growth: 101% for the first, 84.2% for the second.

Going from C=C1C(=O)O[C@H]2[C@H]1CC/C(COC(=O)CCCCCC(=O)OC/C1=C/CC[C@@]3(C)O[C@H]3[C@H]3OC(=O)C(=C)[C@@H]3CC1)=C\CC[C@@]1(C)O[C@@H]21 to O=C1CCCCCCCCC(O)C(O)CCCC(c2cccs2)O1 (stereo not given), the growth rises from 26.3% to 91%.

In the case of CN(C)c1ccc(-c2c(C#N)c(N)n3nc(N)c(C#N)c3c2C#N)cc1, the growth is reported as 71.1%.

In the case of COc1ccc(C(O)c2cc3c(N)c(C(=O)Nc4cccc(OC)c4)sc3nc2C)cc1 (stereo not given), the growth is reported as -35.4% (active).
For COc1cc(C2CC(c3cccc(Nc4ccncc4)c3)=NN2c2cc(Cl)cc(Cl)c2)cc(OC)c1OC (stereo not given), the growth was 2.57% (active).
With COC(=O)Nc1nc2ccc(C(=O)c3cccc(I)c3)cc2[nH]1 the growth was -33.9% (active).
CN(C)C(=O)c1cc2cnc(Nc3ccc(-c4csc5c(=O)cc(N6CCOCC6)oc45)cc3)nc2n1C1CCCC1 was tested, and the growth was -98% (active).
For CCNNC(=O)[C@@H]1[C@H](c2cc(OC)c(OC)c(OC)c2)c2cc3c(cc2[C@H](O)[C@H]1CO)OCO3, the growth was -38.8% (active).
For COc1ccc(NC(=O)c2sc3nc(C)c(C(O)c4ccc(OC)cc4)cc3c2N)cc1 (stereo not given), the growth was 9.53% (active).
In the case of COc1ccc(Nn2c(SCC(=O)Nc3nc(-c4ccc(Cl)cc4)cs3)nc(C)c2C)cc1, the growth is reported as -21.5% (active).
With COc1ccc(C(=O)c2cc3c(N)c(C(=O)Nc4cccc(Br)c4C)sc3nc2C)cc1 the growth was -36.2% (active).
With COc1ccc(-c2nc3sccn3c2/C=C/C(=O)c2cc(OC)c(OC)c(OC)c2)cc1 the growth was -10.9% (active).
